In the library only some 3.9% were active in any assay of this set; here they are far more common.
DUSP3 inh: blocks human VHR1 dual specificity phosphatase; recombinant VHR phosphatase, pNPP absorbance; inhibition, % at 13.3 µM; actives 0.52% (n = 290,000); AID 1654; in the data active = inhibition above about 50%
Bead autofluor: counter-screen for toxin protease inhibitors: compound fluorescence; compound autofluorescence counterscreen, microsphere flow cytometry; active compounds read high; fluorescence intensity (concentration not given with the values); actives 3.1% (n = 360,000); in the data active = fluorescence intensity above about 16000; inconclusive = no clear call, values can overlap the other calls
BoNT F protease: BoNT F light chain protease inhibition | inhibition, % at 10 µM | actives 0.22% (n = 360,000) | Multiplex microsphere protease cleavage assay, flow cytometry; in the data active = inhibition above about 35%, passing the limit was not always enough; inconclusive = no clear call, values can overlap the other calls
3CLpro inhibitor: SARS-CoV 3CLpro protease inhibition. P0C6X7. recombinant SARS-CoV 3CLpro, quenched FRET peptide cleavage. inhibition, % at 6 µM. actives 0.14% (n = 290,000). AID 1706; in the data active = inhibition above about 12%
BoNT A protease: inhibitors of Botulinum neurotoxin A light chain protease. actives 0.17% (n = 360,000). multiplex microsphere protease substrate cleavage, flow cytometry. inhibition, % at 10 µM
Anthrax LF inh2: inhibitors of Bacillus anthracis lethal factor protease; multiplex microsphere protease cleavage assay, LF; P15917; actives 0.12% (n = 360,000); inhibition, % at 10 µM
Target sequence (P15917 whole entry, looked up): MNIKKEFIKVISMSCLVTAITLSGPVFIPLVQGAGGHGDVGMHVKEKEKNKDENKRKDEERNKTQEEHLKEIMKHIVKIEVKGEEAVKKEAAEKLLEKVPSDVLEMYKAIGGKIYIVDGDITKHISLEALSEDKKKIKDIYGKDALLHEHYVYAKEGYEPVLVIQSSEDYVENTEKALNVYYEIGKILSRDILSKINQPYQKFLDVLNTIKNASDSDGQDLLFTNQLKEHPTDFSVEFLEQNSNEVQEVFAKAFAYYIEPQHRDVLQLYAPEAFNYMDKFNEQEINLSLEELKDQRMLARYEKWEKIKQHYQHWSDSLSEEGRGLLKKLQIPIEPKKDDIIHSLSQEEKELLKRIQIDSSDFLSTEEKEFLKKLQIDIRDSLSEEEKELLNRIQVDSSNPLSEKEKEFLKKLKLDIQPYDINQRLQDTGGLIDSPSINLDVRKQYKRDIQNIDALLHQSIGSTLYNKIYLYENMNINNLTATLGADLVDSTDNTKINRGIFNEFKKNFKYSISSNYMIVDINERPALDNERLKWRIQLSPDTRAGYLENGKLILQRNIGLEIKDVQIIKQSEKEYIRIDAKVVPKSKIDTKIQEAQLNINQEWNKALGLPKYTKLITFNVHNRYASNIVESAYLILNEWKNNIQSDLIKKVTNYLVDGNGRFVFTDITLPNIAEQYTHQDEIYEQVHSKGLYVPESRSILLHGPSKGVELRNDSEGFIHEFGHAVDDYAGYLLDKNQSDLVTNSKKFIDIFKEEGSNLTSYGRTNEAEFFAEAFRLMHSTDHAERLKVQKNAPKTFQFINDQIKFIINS
Hits are given with their value. Cut-off read from the data, not from the text of the source, unless noted: active = inhibition above about 30%; inconclusive = no clear call, values can overlap the other calls; inactive = below that.

Screening Cc1c(C(=O)NCc2ccccc2)sc(=O)n1Cc1ccccc1F returned Bead autofluor inactive, BoNT F protease inactive, BoNT A protease inactive and Anthrax LF inh2 inactive.
Screening COC(=O)c1cc(NC2c3ncccc3C(=O)N2Cc2ccccc2)cc(C(=O)OC)c1 (stereo not drawn) returned DUSP3 inh inactive, Bead autofluor 16375, BoNT F protease inactive, 3CLpro inhibitor inactive, BoNT A protease inactive and Anthrax LF inh2 inactive.
For CCNC(=O)COC(=O)CCC(=O)c1cccs1 the results were DUSP3 inh inactive, Bead autofluor inactive, BoNT F protease inactive, 3CLpro inhibitor inactive, BoNT A protease inactive and Anthrax LF inh2 inactive.
`Nc1ncnc2nc(SCc3ccccc3)[nH]c12` gave DUSP3 inh inactive, Bead autofluor inactive, BoNT F protease inactive, 3CLpro inhibitor inactive, BoNT A protease inactive and Anthrax LF inh2 inactive.
COC(=O)Nc1ccc(S(=O)(=O)N2CCCC(C(=O)NC3CCS(=O)(=O)C3)C2)cc1 (stereo not drawn) was read as DUSP3 inh inactive, Bead autofluor inactive, BoNT F protease inactive, 3CLpro inhibitor inactive, BoNT A protease inactive and Anthrax LF inh2 inactive.
`CC(C)NS(=O)(=O)c1ccc(NC(=O)CCc2ccccc2)cc1` gave DUSP3 inh inactive, Bead autofluor 21469, BoNT F protease inactive, 3CLpro inhibitor inactive, BoNT A protease inactive and Anthrax LF inh2 inactive.
For COC(=O)c1sc(N)c(C(=O)OC)c1COC(=O)C1CC(=O)N(Cc2ccco2)C1 (stereo not drawn) the results were DUSP3 inh inactive, Bead autofluor 21636, BoNT F protease inactive, 3CLpro inhibitor inactive, BoNT A protease inactive and Anthrax LF inh2 inactive.
Screening O=S(=O)(c1ccc2oc3ccccc3c2c1)N1CCOCC1 returned DUSP3 inh inactive, Bead autofluor 16805, BoNT F protease inactive, 3CLpro inhibitor inactive, BoNT A protease inactive and Anthrax LF inh2 inactive.
`CCN(CC)c1ccc(/C=N/N2CCN(Cc3ccc(Cl)cc3)CC2)c(O)c1` gave DUSP3 inh inactive, Bead autofluor inactive, BoNT F protease inactive, 3CLpro inhibitor inactive, BoNT A protease inactive and Anthrax LF inh2 inactive.
Screening O=C(COc1ccc(N2CC(C(=O)O)CC2=O)cc1)Nc1cccc(C(F)(F)F)c1 (stereo not drawn) returned DUSP3 inh inactive, Bead autofluor 23245, BoNT F protease inactive, 3CLpro inhibitor inactive, BoNT A protease inconclusive and Anthrax LF inh2 inactive.
O=C(CN1CCN(Cc2ccccc2)CC1)NCC1COc2ccccc2O1 (stereo not drawn) was read as DUSP3 inh inactive, Bead autofluor 23257, BoNT F protease inactive, 3CLpro inhibitor inactive, BoNT A protease inactive and Anthrax LF inh2 inactive.
Cc1cc(C)c(S(=O)(=O)N2CCN(c3ccc([N+](=O)[O-])c(NCC4CCCO4)c3)CC2)c(C)c1 (stereo not drawn) was read as DUSP3 inh inactive, Bead autofluor inactive, BoNT F protease inactive, 3CLpro inhibitor inactive, BoNT A protease inactive and Anthrax LF inh2 inactive.
CC(=O)Cc1nsc(NC(=O)c2ccc(-c3cc(Cl)ccc3Cl)o2)n1 was read as DUSP3 inh inactive, Bead autofluor inactive, BoNT F protease inactive, 3CLpro inhibitor inactive, BoNT A protease inactive and Anthrax LF inh2 inactive.
NS(=O)(=O)c1ccc(CNC(=O)/C=C/c2ccc(Cl)c(Cl)c2)cc1 was read as DUSP3 inh inactive, Bead autofluor inactive, BoNT F protease inactive, 3CLpro inhibitor inactive, BoNT A protease inactive and Anthrax LF inh2 inactive.
Screening CCOC(=O)c1c(NC(=O)CCN2C(=O)c3ccccc3C2=O)sc(C(=O)OC(C)C)c1C returned DUSP3 inh inactive, Bead autofluor 17126, BoNT F protease inactive, 3CLpro inhibitor inactive, BoNT A protease inconclusive and Anthrax LF inh2 inactive.
For CCOC(=O)c1cnc(Nc2nc3ccccc3o2)nc1CN1CCN(c2ccccc2)CC1 the results were 3CLpro inhibitor inactive.
For CCOC(=O)c1nnn(-c2nc(N(C)C)nc(N(C)C)n2)c1C the results were DUSP3 inh inactive, Bead autofluor inactive, BoNT F protease inactive, 3CLpro inhibitor inactive, BoNT A protease inactive and Anthrax LF inh2 inactive.
For O=C(COC(=O)c1ccc(Br)o1)Nc1nc2ccccc2s1 the results were DUSP3 inh inactive, Bead autofluor 16288, BoNT F protease inactive, 3CLpro inhibitor inactive, BoNT A protease inactive and Anthrax LF inh2 inactive.
Screening COCCNC(=O)C1CCCN(C(=O)c2csc3ccccc23)CC1 (stereo not drawn) returned Bead autofluor inactive, BoNT F protease inactive, BoNT A protease inactive and Anthrax LF inh2 inactive.
Screening CCCOc1ccc(C(CC(=O)O)NC(=O)C23CC4CC(CC(C4)C2)C3)cc1 (stereo not drawn) returned DUSP3 inh inactive, Bead autofluor 23418, BoNT F protease inactive, 3CLpro inhibitor inactive, BoNT A protease inactive and Anthrax LF inh2 inactive.
CCOC(=O)c1cc(-c2ccc(OC)cc2)nc2c1c(C)nn2CCC#N was read as DUSP3 inh inactive, Bead autofluor 20850, BoNT F protease inactive, 3CLpro inhibitor inactive, BoNT A protease inconclusive and Anthrax LF inh2 inactive.
`Cc1ccc(C)n1Cc1ccc(C(=O)O)cc1` gave DUSP3 inh inactive, Bead autofluor 24761, BoNT F protease inactive, 3CLpro inhibitor inactive, BoNT A protease inactive and Anthrax LF inh2 inactive.
CCCS(=O)(=O)NC(=O)C1(C)CCCN(C(=O)c2cccc(C(F)(F)F)c2)C1 (stereo not drawn) was read as Bead autofluor inactive, BoNT F protease inactive, BoNT A protease inactive and Anthrax LF inh2 inactive.
Screening COc1cccc(C(=O)N(CN2CCCC2=O)c2cccc(Cl)c2)c1OC returned DUSP3 inh inactive, Bead autofluor 16669, BoNT F protease inactive, 3CLpro inhibitor inactive, BoNT A protease inactive and Anthrax LF inh2 inactive.
`COc1cc(C(=O)N2CCC(NC(=O)C(Cc3ccccc3C)NC(C)=O)CC2)cc(OC)c1OC` (stereo not drawn) gave DUSP3 inh inactive, Bead autofluor 21354, BoNT F protease inactive, 3CLpro inhibitor inactive, BoNT A protease inconclusive and Anthrax LF inh2 inactive.
Screening CN(Cc1ccccn1)C(=O)C1CCC(=O)N(CCc2ccc(Cl)cc2)C1 (stereo not drawn) returned DUSP3 inh inactive, Bead autofluor inactive, BoNT F protease inactive, 3CLpro inhibitor inactive, BoNT A protease inactive and Anthrax LF inh2 inactive.
Screening CCOC(=O)CN(C(=O)CSc1nnc2c(n1)[nH]c1ccc(OC)cc12)c1ccc(F)cc1 returned DUSP3 inh inactive, Bead autofluor 22990, BoNT F protease inactive, 3CLpro inhibitor inactive, BoNT A protease inactive and Anthrax LF inh2 inactive.
`CC(CCc1ccccc1)NC(=O)COC(=O)C(CCC(N)=O)NC(=O)c1ccc(F)cc1` (stereo not drawn) gave Bead autofluor inactive, BoNT F protease inactive, BoNT A protease inactive and Anthrax LF inh2 inactive.
For O=C(Nc1ccccc1C(F)(F)F)N1CCN(c2ccc3nnc(-c4ccc(F)cc4)n3n2)CC1 the results were DUSP3 inh inactive, Bead autofluor inactive, BoNT F protease inactive, 3CLpro inhibitor inactive, BoNT A protease inactive and Anthrax LF inh2 inactive.
COc1ccc(N(Cc2cc3cccc(C)c3[nH]c2=O)S(C)(=O)=O)cc1 was read as DUSP3 inh inactive, Bead autofluor 24150, BoNT F protease inactive, 3CLpro inhibitor inactive, BoNT A protease inactive and Anthrax LF inh2 inactive.

Screening data from PubChem.
